# According to PubChem BioAssay (NCI):
# Values joined by “and” are separate entries in the source; they are usually repeats but may differ in a detail not shown here. Equal values may be shown once. The panel holds about 83,000 compounds, 20% with a hit somewhere; the sample as a whole holds those more often.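 Testing used 96-well plates and a 48-hour single-concentration exposure. Example: -40 means 40% of the starting cells died.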 Unmarked numbers belong to inactive results. Active and inactive are the calls of the source. The calls were made as follows: active = growth percent below 10; inactive = the rest.
# Legend:
# Experiment in all cases: NCI-60 one-dose screen, 48 h (100 = growth as untreated, 0 = no growth, -100 = all killed)
# Details in all cases: 10 µM unless noted
# [1] = system: HCT-15 colon
# [2] = system: HT29 colon
# [3] = system: SNB-75 CNS
# [4] = system: SNB-19 CNS
# [5] = system: U251 CNS
# [6] = system: PC-3 prostate
# [7] = system: SK-MEL-5 melanoma
# [8] = system: UACC-62 melanoma
# [9] = system: LOX IMVI melanoma
# [10] = system: SK-MEL-28 melanoma
# [11] = system: SK-MEL-2 melanoma
# [12] = system: EKVX NSCLC
# [13] = system: SN12C renal
# [14] = system: UO-31 renal
# [15] = system: TK-10 renal
# [16] = system: ACHN renal
# [17] = system: CAKI-1 renal
# [18] = system: A498 renal
# [19] = system: CCRF-CEM leukemia
# [20] = system: MOLT-4 leukemia
SMILES,growth [1],growth [2],growth [3],growth [4],growth [5],growth [6],growth [7],growth [8],growth [9],growth [10],growth [11],growth [12],growth [13],growth [14],growth [15],growth [16],growth [17],growth [18],growth [19],growth [20]
COc1ccc(/C=N/C2=C(C#N)C(c3ccccc3)c3c(ccc4ccccc34)O2)cc1 (stereo not given),22.5%,5.31% (active),-39.4% (active),22.9%,24.1%,23.3%,20.8%,37.3%,28.5%,64.7%,49.7%,32.7%,48%,37.5%,64.4%,35.3%,13.9%,-6.08% (active),15.2%,27.3%
C#Cc1cc(C(=O)Nc2ccc(CN3CCN(C)CC3)c(C(F)(F)F)c2)ccc1C,26.3%,5.65% (active),76.3%,94.9%,56%,61.5%,15.6%,40.2%,31.1%,18.8%,91.1%,91.5%,84.5%,60.2%,94.7%,92.2%,63.7%,63.9%,74.8%,58.9%
CS(=O)(=O)Nc1cc(-c2ccc3ncnc(Nc4ccc(F)c(Cl)c4)c3c2)cnc1Cl,8.37% (active),9.63% (active),-15.9% (active),20.1%,3.05% (active),-7.94% (active),-93.5% (active),-8.21% (active),-23.8% (active),14.8%,-7.25% (active),-3.92% (active),10.2%,-3.81% (active),-14.5% (active),14.6%,3.33% (active),-59.3% (active),9.76% (active),-19.9% (active)
O=C1OCC2=C1C(c1cccc(C(F)(F)F)c1)c1cc3c(cc1N2CCO)OCCO3 (stereo not given),14.1%,3.94% (active),42.4%,23.4%,14.7%,26.2%,22.9%,39.9%,37.4%,50%,26.1%,49.1%,46%,47.4%,54.4%,33.7%,30.5%,16%,9.36% (active),16.8%
BrC1=C(Br)C(Br)(Br)C(Br)=C1Br,60.8%,63.9%,72.7%,92.3%,91.9%,84.6%,102%,71%,45.5%,93%,95.3%,109%,86.2%,79.3%,97.8%,88.5%,87.3%,109%,17.5%,17.1%
COc1ccc(Nc2nn3c(SCC(=O)c4ccc(C)cc4)nnc3s2)cc1,105%,105%,95.7%,98.8%,106%,85.5%,95.4%,83.7%,95.9%,109%,98.2%,99.9%,101%,58.7%,107%,86.5%,75.2%,93.7%,98.1%,85.4%
Fc1ccccc1-c1cnn2cc(-c3ccccc3)cnc12,90.5%,105%,81.7%,94.1%,98.9%,88.5%,101%,91.5%,98.7%,113%,107%,103%,92.1%,85.6%,104%,101%,88.8%,87.8%,93.3%,98.1%
Nc1nc(Cl)nc2c1ncn2C1OC(CO)C(O)C1O (stereo not given),60.8% and 68.4%,105% and 87.7%,105% and 91.5%,52% and 53.5%,74.6% and 64.1%,65.6% and 67.5%,67.6% and 52.4%,90.1% and 80.5%,88.7% and 66.6%,64.6% and 75.2%,82.9%,102% and 110%,30.2% and 28.3%,25.1% and 13%,82.4% and 87.6%,65.9% and 61.9%,25.9% and 41%,96.6%,0.283% (active) and -17% (active),2.75% (active) and 3.08% (active)
CCc1c2c(nc3ccc(OCc4ccc(B5OC(C)(C)C(C)(C)O5)cc4)cc13)-c1cc3c(c(=O)n1C2)COC(=O)[C@]3(O)CC,32.9%,10.2%,5.99% (active),8.91% (active),-8.07% (active),26.9%,-54.8% (active),-40.7% (active),-55.2% (active),32.8%,20.4%,35%,3.16% (active),-13.2% (active),39.5%,-9.99% (active),-1.75% (active),-40.3% (active),8.7% (active),8.97% (active)
C[C@]12CCc3c(ccc4cc(O)ccc34)[C@@H]1C[C@H](O)[C@@H]2O,108%,102%,116%,95%,101%,78.5%,102%,88.6%,93.3%,110%,125%,74.7%,93%,85.3%,110%,98%,77.5%,73%,84.7%,102%
Nc1nc(N)c2c(n1)NC(c1cccc(Nc3ccnc4cc(C(F)(F)F)ccc34)c1)CC(c1ccc(F)cc1)=N2 (stereo not given),21.3%,12.5%,47.1%,61.3%,33.6%,34.4%,30.4%,71.4%,40.5%,79.2%,37.3%,47%,59.8%,53.7%,91.8%,75.5%,47.1%,78.1%,25%,2.74% (active)
O=C(/C=C/C12c3ccccc3C(c3ccccc31)C1C(=O)NC(=O)C12)c1ccncc1 (stereo not given),4.66% (active),12.1%,13.7%,14.5%,7.81% (active),20.8%,27.6%,23.4%,-10.7% (active),24.7%,46.6%,80.6%,7.85% (active),26.5%,17.5%,23.7%,43.9%,87.4%,-12.7% (active),1.28% (active)
Cc1ccc(S(=O)(=O)OC[C@@]2(C)CC[C@]3(C)CC[C@]4(C)C(=CC[C@@H]5[C@@]6(C)CCCNC(C)(C)[C@@H]6CC[C@]54C)[C@@H]3C2)cc1,-89.7% (active),-88.2% (active),-57.1% (active),-16.7% (active),-89.6% (active),-10.3% (active),40.1%,-69.2% (active),-99.5% (active),55.6%,-59% (active),9.58% (active),-88.3% (active),-2.29% (active),-61.1% (active),-100% (active),-92.4% (active),86.8%,-28.6% (active),-42.1% (active)
COc1cc(-c2nn(-c3cccc(NC(=O)CCN4CCN(C)CC4)c3)cc2-c2ccncc2)ccc1Cl,21.2%,-17.4% (active),-5.41% (active),44%,21.5%,14%,8.48% (active),28.2%,-16% (active),16.9%,2.29% (active),47.1%,33.3%,41.5%,39.2%,51.7%,38.7%,14.1%,9.08% (active),12.7%
